The nature of assay [1]: qHTS assay for small molecule agonists of the p53 signaling pathway (AID 651631; calls by dose curve; further: nearly all actives have a fitted effect of over 15% in size; further: potency means the concentration at half of the fitted maximal effect). The procedure, abridged: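 HCT-116 p53RE-bla reporter line, 16 h compound treatment at 37 °C, then fluorescence after 2 h with B/G FRET substrate.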
(In general: Quantitative high-throughput screening tests each substance at several concentrations.)

Assay [2] can be described thus: qHTS assay for small molecules that induce genotoxicity in human embryonic kidney cells expressing luciferase-tagged ATAD5 (AID 651632). Further: nearly all actives have a fitted effect of over 15% in size. The method in brief:
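A rise in luciferase signal from ATAD5-tagged HEK293T cells marks genetic stress. Cells were exposed to compounds for 16 hr at 37C, 5% CO2, then luciferase was quantified after a 30 min room-temperature incubation with Amplite.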

Assay [3] in a line: qHTS assay for small molecule agonists of the p53 signaling pathway - cell viability (AID 651633; calls by dose curve; further: nearly all actives have a fitted effect of over 30% in size; further: potency means the concentration at half of the fitted maximal effect). The method in brief: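 Viability counter-read: CellTiter-Glo luminescence (30 min, room temperature) in the same p53RE-bla plates. These plates had been exposed to compounds for 16 h at 37 C.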
Assay [4] in a line: qHTS assay for small molecules that induce genotoxicity in human embryonic kidney cells expressing luciferase-tagged ATAD5 - cell viability (AID 651634; calls by dose curve; further: nearly all actives have a fitted effect of over 25% in size; further: potency means the concentration at half of the fitted maximal effect). The procedure, abridged: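 Cytotoxicity counter-readout: after 15.5 hr compound treatment at 37C, live-cell protease activity in ATAD5-luciferase HEK293T cells measured by CellTiter-Fluor fluorescence, 30 min development at 37C.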

Assay [5] is described as follows: qHTS assay to test for compound auto fluorescence at 590 nm (red) in HepG2 cells (AID 720674). The procedure, abridged:
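We screened compounds on adherent HepG2 cells, incubating them for an hour at 37 C in 5% CO2 before reading emission at 590 nm under 540 nm excitation; values reflect equivalence to Rose Bengal sodium fluorescence.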

A short description of assay [6]: qHTS assay to test for compound auto fluorescence at 535 nm (green) in HepG2 cells (AID 720675).
A short description of assay [7]: qHTS assay to test for compound auto fluorescence at 460 nm (blue) in HEK293 cells (AID 720678). The procedure, abridged:
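Auto fluorescence in the blue band was quantified as triamterene equivalency. HEK293 cells were seeded at 2,000/well, dosed after a 4-5 hr attachment, and kept overnight at 37C before the 405/460 nm reading.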

A short description of assay [8]: qHTS assay to test for compound auto fluorescence at 590 nm (red) in HEK293 cells (AID 720679). The method in brief: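 Autofluorescence equivalency to Rose Bengal sodium, 540/590nm, in HEK293 cells exposed overnight to 23 nL compound per well.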
The nature of assay [9]: qHTS assay to test for compound auto fluorescence at 535 nm (green) in HEK293 cells (AID 720680).
The nature of assay [10]: qHTS assay to test for compound auto fluorescence at 460 nm (blue) in HEK293 cell free culture (AID 720681). The method in brief:
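Blue fluorescence (Ex 405/Em 460 nm, triamterene-equivalent) was read immediately after pin transfer of compound or DMSO into medium (DMEM, 10% FBS) without cells.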

The nature of assay [11]: qHTS assay to test for compound auto fluorescence at 535 nm (green) in HEK293 cell free culture (AID 720682). The procedure, abridged:
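Steps: dispense DMEM/10% FBS into empty wells; pin in compound or DMSO; measure fluorescence at 485/535 nm. Values are fluorescein equivalents.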

A short description of assay [12]: qHTS assay to test for compound auto fluorescence at 590 nm (red) in HEK293 cell free culture (AID 720683). The method in brief:
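Red-channel autofluorescence of compounds in culture medium (DMEM, 10% FBS), no cells, measured at 540/590 nm. Rose Bengal sodium is the reference fluorophore for equivalence.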

Assay [13] can be described thus: qHTS assay to test for compound auto fluorescence at 590 nm (red) in HepG2 cell free culture (AID 720684). The method in brief:
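Cell-free; medium MEM + 10% FBS; compound or DMSO added by pintool; read Ex 540/Em 590 nm; Rose Bengal sodium as red reference fluorophore.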

Assay [14] can be described thus: qHTS assay to test for compound auto fluorescence at 460 nm (blue) in HepG2 cell free culture (AID 720685). The procedure, abridged:
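Cell-free plates of MEM plus 10% FBS received 23 nL compound or DMSO vehicle; blue-channel (405/460 nm) intensity scored against triamterene as reference fluorophore.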

Assay [15] in a line: qHTS assay to test for compound auto fluorescence at 535 nm (green) in HepG2 cell free culture (AID 720686).
Assay [16] is described as follows: qHTS assay to test for compound auto fluorescence at 460 nm (blue) in HepG2 cells (AID 720687). The method in brief:
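Blue-channel autofluorescence (Ex/Em 405/460 nm, triamterene-equivalent) was measured after 1 hr compound exposure at 37 C, 5% CO2. Cells were HepG2, plated overnight at 37 C in MEM plus 10% FBS.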

Assay [17] in a line: qHTS assay for small molecule disruptors of the mitochondrial membrane potential - cell viability (AID 720634; calls by dose curve; further: nearly all actives have a fitted effect of over 20% in size; further: potency means the concentration at half of the fitted maximal effect). The procedure, abridged:
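Cytotoxicity was quantified from ATP content by CellTiter-Glo luminescence in the same wells as the MMP dye read-out. HepG2 (2,000 cells/well) were plated overnight and exposed to compounds for 1 hr at 37 C.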

Assay [18] is described as follows: qHTS assay for small molecule disruptors of the mitochondrial membrane potential (AID 720635). Further: potency means the concentration at half of the fitted maximal effect. The method in brief: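 Mitochondrial membrane potential tracked with Mito-MPS dye, red aggregates (ex 540/em 590 nm) against green monomers (ex 490/em 535 nm). Compound treatment 1 hr at 37C, dye 30 min in HepG2.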
Assay [19] concerns the target Glucocorticoid receptor (Homo sapiens) (UniProt P04150). As to the kind of experiment: qHTS assay to identify small molecule agonists of the glucocorticoid receptor (GR) signaling pathway (AID 720691; active means well fitted activation curve with a large enough effect in the signal ratio in the repeat runs, not every such curve was filed as active; inconclusive means weak or mixed curves, or effect the other way; inactive means no such curve, though single readings can be large or run the other way; the % refers to the signal ratio). The note with it: GR-bla HeLa, beta-lactamase reporter ratio, 18 h; activation: at 62.4 µM (top of the series). The method in brief:
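Agonist-mode qHTS in HeLa cells stably expressing a glucocorticoid-response-element beta-lactamase reporter. Fluorescence intensity read with FRET substrate (2 h, room temperature) after 18 h compound treatment at 37 C.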

Assay [20] shares this target. Description: qHTS assay to identify small molecule antagonists of the glucocorticoid receptor (GR) signaling pathway (AID 720692; active means well fitted inhibition curve with a large enough effect in the signal ratio in the repeat runs, not every such curve was filed as active; inconclusive means weak or mixed curves, or effect the other way; inactive means no such curve, though single readings can be large or run the other way; the % refers to the signal ratio). The method in brief: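 Inhibition of dexamethasone-driven (5 nM final) beta-lactamase expression was measured in GRE-reporter HeLa cells over 18 h at 37C. Fluorescence was read after 2 h with the B/G FRET substrate at room temperature.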

Where “and” joins values, the source holds several entries; their conditions need not be identical. Equal entries are not always repeated. Calls of active or inactive are those of the source. Unless noted, the call rests on the fitted dose curve; in most records, active means well fitted curve in the direction sought with a large enough effect in the repeat runs; inconclusive means weak or mixed curves; inactive means no such curve, though single readings can be large; an effect the other way counts as inactive or inconclusive.
On the % scale 0 is the no-effect control and ±100 the full control effect.

Sequence of Glucocorticoid receptor (Homo sapiens) (P04150 whole entry, looked up): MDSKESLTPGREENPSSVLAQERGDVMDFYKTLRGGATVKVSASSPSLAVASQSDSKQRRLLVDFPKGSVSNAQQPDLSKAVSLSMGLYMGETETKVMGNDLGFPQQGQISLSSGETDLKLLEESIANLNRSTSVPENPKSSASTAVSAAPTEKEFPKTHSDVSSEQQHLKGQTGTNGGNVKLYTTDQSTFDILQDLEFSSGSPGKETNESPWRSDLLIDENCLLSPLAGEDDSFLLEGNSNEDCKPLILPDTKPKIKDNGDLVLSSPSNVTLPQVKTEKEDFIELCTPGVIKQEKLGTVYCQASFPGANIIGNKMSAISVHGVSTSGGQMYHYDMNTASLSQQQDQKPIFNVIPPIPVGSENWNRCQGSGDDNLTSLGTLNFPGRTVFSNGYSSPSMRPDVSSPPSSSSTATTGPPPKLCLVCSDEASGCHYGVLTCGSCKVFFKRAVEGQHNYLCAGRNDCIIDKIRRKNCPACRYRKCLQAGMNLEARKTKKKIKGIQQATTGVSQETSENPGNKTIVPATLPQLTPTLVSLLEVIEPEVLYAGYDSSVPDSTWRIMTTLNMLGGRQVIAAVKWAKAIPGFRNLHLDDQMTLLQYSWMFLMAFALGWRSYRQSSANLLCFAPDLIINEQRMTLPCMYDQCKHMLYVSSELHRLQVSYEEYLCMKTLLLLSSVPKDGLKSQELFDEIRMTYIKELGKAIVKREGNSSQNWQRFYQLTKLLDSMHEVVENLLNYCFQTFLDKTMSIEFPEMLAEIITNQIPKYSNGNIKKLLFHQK

As to `C=CC(C)(CCC=C(C)C)OC(=O)/C=C/c1ccccc1` (stereo unspecified), the Potency result in assay [1], in assay [2], in [3], in [4], in [5] and in assay [6] was “inactive” throughout. Also, the Potency result in [7], in [8], in assay [9], in [10], in [11] and in [12] was “inactive” each time. The Potency result in assay [13], in assay [14], in [15] and in assay [16] was “inactive” throughout.
Regarding `Cc1c(C(=O)O)cccc1[N+](=O)[O-]`, the Potency entry in [1], in assay [2], in [3], in assay [4], in assay [17] and in assay [18] was “inactive” in each case. Further, the Potency entry in assay [5], in assay [6], in [7], in [8], in assay [9] and in assay [10] was “inactive” each time. Further, the Potency entry in assay [11], in assay [12], in [13], in [14], in assay [15] and in assay [16] was “inactive” each time. Besides, in [19], the Potency entry is “inactive”.
Take `CCOC(=O)N1CCC(=C2c3ccc(Cl)cc3CCc3cccnc32)CC1`: the Potency was 23.7 µM (active) and 61.1 µM (active) in assay [1]; 68.6 µM (active) in assay [3]; 43.3 µM (active) in [4]; 27.3 µM (active) in [17]; 29.8 µM (active) and 54.5 µM (active) in assay [18]. For the same molecule, the Potency result in assay [2], in assay [5], in assay [6], in assay [7], in [8] and in assay [9] was “inactive” throughout. Moreover, the Potency result in assay [10], in assay [11], in assay [12], in [13], in [14] and in assay [15] was “inactive” throughout. Moreover, the Potency entry in [16] and in assay [19] was “inactive” each time.
`COC(=O)NCCC[Si](OC)(OC)OC`: the Potency result in assay [1], in assay [2], in [3], in [4], in [6] and in assay [7] was “inactive” in each case. Moreover, the Potency result in [8], in [9], in [10], in [11], in [12] and in [13] was “inactive” in each case. The Potency result in [14], in assay [15] and in assay [16] was “inactive” throughout.
Consider `O=C(Nc1ccc(Cl)c(Cl)c1)c1cc(Cl)cc(Cl)c1O`, for which the Potency in assay [1] is 3.06 µM (active); in assay [3] it was 0.273 µM (active); in assay [4] it was 4.86 µM (active); in assay [17] it was 1.37 µM (active); in [18] it was 137 nM (active). Also, the Potency result in assay [2], in assay [5], in assay [6], in assay [7], in [8] and in [9] was “inactive” each time. Besides, the Potency entry in assay [10], in assay [11], in assay [12], in assay [13], in assay [15] and in assay [16] was “inactive” throughout. Besides, the activation in assay [19] was 11.6% [inconclusive] (active).
Take `Cc1cccc(Br)c1`: the Potency result in assay [1], in [2], in assay [3], in assay [4], in assay [18] and in assay [5] was “inactive” throughout. For the same molecule, the Potency entry in assay [6], in assay [7], in assay [8], in assay [9], in [10] and in assay [11] was “inactive” in each case. For the same molecule, the Potency entry in assay [12], in assay [13], in assay [14], in [15], in assay [16] and in assay [19] was “inactive” in each case. Also, the Potency entry in assay [20] is “inactive”.

Source of the values: PubChem BioAssay (Tox21).
